Data published in the antibiotic and cytotoxicity screens of Wong et al. (2023).
The campaign covered roughly 39,000 compounds. About 1,500 (3.8%) were called active. The list comes from a sample in which actives are over-represented; it also holds similar structures and randomly drawn compounds.

Tested on: HSkMC (human skeletal muscle cells)
Experiment: cytotoxicity call (relative viability < 0.9)
Settings: 10 µM

Compound	cytotoxicity call
C[C@H](CO)N1C[C@H](C)[C@@H](CN(C)C(=O)c2ccccc2)OCCCC[C@H](C)Oc2ccc(NC(=O)Nc3cccc4ccccc34)cc2C1=O	inactive
COc1ccc(S(=O)(=O)Nc2cccc3c2O[C@@H](CN(C)Cc2ccncc2)[C@H](C)CN([C@@H](C)CO)C3=O)cc1	inactive
C[C@@H]1CN([C@@H](C)CO)C(=O)c2cccc(NS(C)(=O)=O)c2O[C@@H]1CN(C)S(=O)(=O)c1cccs1	inactive
O=C(C[C@H]1C[C@H]2c3cc(NS(=O)(=O)c4ccc(F)cc4)ccc3O[C@H]2[C@@H](CO)O1)NCc1ccc(Oc2ccccc2)cc1	active
C[C@H](CO)N1C[C@H](C)[C@@H](CN(C)C(=O)C2CCCCC2)Oc2cc(C#C[C@@H](C)O)ccc2S1(=O)=O	inactive
C[C@@H]1CN([C@@H](C)CO)C(=O)c2cccc(NC(=O)c3nc4ccccc4s3)c2O[C@H]1CN(C)C(=O)Nc1ccc(C(F)(F)F)cc1	inactive
COc1ccc(NC(=O)N(C)C[C@@H]2OCCCC[C@H](C)Oc3ccc(NC(=O)Nc4cccc5ccccc45)cc3C(=O)N([C@H](C)CO)C[C@@H]2C)cc1	inactive
C[C@@H]1CN([C@@H](C)CO)C(=O)c2c(c3ccccc3n2C)-c2ccccc2CO[C@H]1CN(C)Cc1ccc(C(F)(F)F)cc1	active
COc1ccc2cc(-c3cc(-c4cc(Cl)cc(Cl)c4)nn3[C@@H](C)c3ccc(C(=O)NCCC(=O)O)cc3)ccc2c1	active
Cc1ccc(S(=O)(=O)Nc2ccc3c(c2)C(=O)N([C@@H](C)CO)C[C@@H](C)[C@@H](CN(C)C(=O)c2ccccc2)OCCCC[C@@H](C)O3)cc1	inactive
C=CCC[C@H](Cc1ccc(F)cc1)C(=O)OC[C@H]1CCCN1C(=O)[C@@H](CC=C)CC(=O)N(CCO)Cc1ccccc1	active
CN(C)C(=O)C[C@H]1C=C[C@@H](NC(=O)C2CCOCC2)[C@H](CO)O1	inactive
C[C@H]1CN([C@@H](C)CO)C(=O)c2cccc(NC(=O)Nc3cccc4ccccc34)c2O[C@H]1CN(C)Cc1ccc(Cl)c(Cl)c1	inactive
C[C@H]1CN([C@@H](C)CO)C(=O)c2cc(NC(=O)CCCN(C)C)ccc2O[C@H]1CN(C)Cc1ccc2c(c1)OCO2	inactive
COCC#Cc1ccc2c(c1)O[C@H](CN(C)S(=O)(=O)c1ccc(F)cc1)[C@@H](C)CN([C@@H](C)CO)S2(=O)=O	inactive
C[C@@H]1CCCCO[C@H](CN(C)Cc2ccc(Cl)c(Cl)c2)[C@H](C)CN([C@@H](C)CO)C(=O)c2cc(NC(=O)c3ccccc3)ccc2O1	inactive
COc1ccc(CN(C)C[C@@H]2Oc3c(NC(=O)Nc4ccc(C(F)(F)F)cc4)cccc3C(=O)N([C@H](C)CO)C[C@H]2C)cc1	active
C[C@@H]1CN([C@@H](C)CO)C(=O)c2ccccc2-c2ccccc2CO[C@H]1CN(C)C(=O)N[C@H](C)c1ccccc1	inactive
C[C@H](NC(=O)C[C@H]1C[C@H]2c3cc(NC(=O)Nc4ccc(C(F)(F)F)cc4)ccc3O[C@H]2[C@H](CO)O1)c1ccccc1	inactive
C[C@H](CO)N1C[C@H](C)[C@@H](CN(C)C(=O)c2ccc3c(c2)OCO3)Oc2cc(-c3cncnc3)ccc2S1(=O)=O	inactive
C[C@@H]1CCCCO[C@@H](CN(C)Cc2ccccc2)[C@@H](C)CN([C@H](C)CO)C(=O)c2cc(NC(=O)Nc3ccc(C(F)(F)F)cc3)ccc2O1	inactive
Cc1noc(C)c1NC(=O)Nc1ccc2c(c1)C(=O)N([C@H](C)CO)C[C@@H](C)[C@H](CN(C)C(=O)Nc1c(C)noc1C)OCCCC[C@@H](C)O2	inactive

Compound	cytotoxicity call
COC(=O)c1c(CC[C@@H](CO)NC(=O)N[C@@H](Cc2ccccc2)Cn2cc(-c3ccccn3)nn2)oc(C(=O)N2CCOCC2)c1C(=O)OC	inactive
COc1ccc(S(=O)(=O)N(C)C[C@@H]2Oc3ccc(NS(=O)(=O)c4cn(C)cn4)cc3C(=O)N([C@@H](C)CO)C[C@@H]2C)cc1	inactive
CC(C)NC(=O)Nc1ccc2c(c1)C(=O)N([C@H](C)CO)C[C@H](C)[C@@H](CN(C)S(=O)(=O)c1ccc(F)cc1)O2	inactive
C[C@H]1CN([C@@H](C)CO)C(=O)Cc2cc(NC(=O)C3CCCCC3)ccc2O[C@H]1CN(C)Cc1ccc(Cl)c(Cl)c1	inactive
C[C@@H]1CN([C@@H](C)CO)C(=O)c2cc(NC(=O)Nc3ccc4c(c3)OCO4)ccc2O[C@@H]1CN(C)Cc1ccc(C(F)(F)F)cc1	inactive
C[C@H]1CN([C@@H](C)CO)C(=O)c2c(c3ccccc3n2C)-c2ccccc2CO[C@H]1CN(C)C(=O)Nc1ccccc1	inactive
Cc1ccc(S(=O)(=O)Nc2ccc3c(c2)CC(=O)N([C@H](C)CO)C[C@H](C)[C@H](CN(C)Cc2ccc(-c4ccccc4)cc2)O3)cc1	inactive
C[C@@H]1CN([C@H](C)CO)C(=O)c2cccc(NC(=O)Nc3ccc(C(F)(F)F)cc3)c2O[C@@H]1CN(C)CC1CCCCC1	active
O=C(O)c1ccc(CCO)s1	inactive
Cc1noc(C)c1NC(=O)Nc1cccc2c1O[C@H](CN(C)Cc1ccc(C(F)(F)F)cc1)[C@H](C)CN([C@@H](C)CO)C2=O	inactive
C[C@H](CO)N1C[C@H](C)[C@@H](CN(C)C(=O)c2ccncc2)OCCCC[C@H](C)Oc2ccc(NS(C)(=O)=O)cc2C1=O	inactive
CC(C)NC(=O)Nc1ccc2c(c1)C(=O)N([C@H](C)CO)C[C@@H](C)[C@@H](CN(C)Cc1ccc3c(c1)OCO3)O2	inactive
COc1ccc(NC(=O)Nc2ccc3c(c2)C(=O)N([C@@H](C)CO)C[C@@H](C)[C@@H](CN(C)Cc2ccc(C(F)(F)F)cc2)O3)cc1	inactive
C[C@H]1CN([C@@H](C)CO)C(=O)Cc2cc(NC(=O)Nc3ccc(C(F)(F)F)cc3)ccc2O[C@H]1CN(C)Cc1ccc2c(c1)OCO2	active
CCOC(=O)c1cc2c(c(-c3cccc(-c4cccc(OC)c4)c3)n1)[C@@H](CCO)N(S(=O)C(C)(C)C)C2 (some centres undefined)	inactive
C[C@H]1CN([C@@H](C)CO)C(=O)c2cc(NC(=O)Cn3cnnn3)ccc2O[C@@H]1CN(C)C(=O)NC1CCCCC1	inactive
COc1ccc(C#Cc2ccc3c(c2)[C@]2(C(=O)N3)[C@H](C(=O)O)[C@H]3C(=O)O[C@H](c4ccccc4)[C@H](c4ccccc4)N3[C@@H]2c2ccccc2OCCO)cc1	inactive
COc1cc(Nc2ncc3c(n2)-c2ccc(Cl)cc2C(c2c(F)cccc2OC)=NC3)ccc1C(=O)O	active
C[C@H](CO)N1C[C@H](C)[C@@H](CN(C)Cc2ccc(Oc3ccccc3)cc2)Oc2ccc(NC(=O)C3CCCCC3)cc2CC1=O	inactive
Cc1ccc(S(=O)(=O)Nc2ccc3c(c2)C(=O)N([C@@H](C)CO)C[C@@H](C)[C@@H](CN(C)Cc2ccc(C(F)(F)F)cc2)O3)cc1	inactive
C[C@H](CO)N1C[C@H](C)[C@H](CN(C)S(C)(=O)=O)Oc2ccc(NC(=O)CCN3CCOCC3)cc2C1=O	inactive
COc1ccc(S(=O)(=O)Nc2ccc3c(c2)C(=O)N([C@H](C)CO)C[C@H](C)[C@H](CN(C)C(=O)c2ccccc2)OCCCC[C@@H](C)O3)cc1	inactive

Compound	cytotoxicity call
C[C@@H]1CN([C@H](C)CO)C(=O)c2cccc(NC(=O)c3cnccn3)c2O[C@@H]1CN(C)CC1CCCCC1	inactive
Cc1noc(C)c1NC(=O)N(C)C[C@@H]1Oc2c(NS(C)(=O)=O)cccc2C(=O)N([C@H](C)CO)C[C@H]1C	inactive
C[C@@H]1CN([C@H](C)CO)C(=O)Cc2cc(NC(=O)Nc3ccc(C(F)(F)F)cc3)ccc2O[C@H]1CN(C)Cc1ccc(-c2ccccc2)cc1	active
O=C(C[C@@H]1C=C[C@@H](NS(=O)(=O)c2ccccc2F)[C@@H](CO)O1)NCCCN1CCOCC1	inactive
C[C@@H]1CN([C@@H](C)CO)C(=O)c2cccc(NC(=O)CCCCCC(=O)Nc3ccccc3N)c2O[C@H]1CN(C)S(=O)(=O)c1cn(C)cn1	inactive
C=CC(=O)N[C@@H]1c2ccccc2C[C@@H]1O	inactive
CCCNC(=O)Nc1ccc2c(c1)C(=O)N(C)C[C@@H](OC)[C@H](C)CN(Cc1ccc(-c3ccccn3)cc1)[C@H](C)CO2	inactive
C[C@@H]1CN([C@H](C)CO)C(=O)Cc2cc(NC(=O)c3ccncc3)ccc2O[C@@H]1CN(C)S(=O)(=O)c1ccc(F)cc1	inactive
COc1ccc(CN(C)C[C@@H]2OCCCC[C@@H](C)Oc3ccc(NC(=O)Nc4ccccc4)cc3C(=O)N([C@H](C)CO)C[C@@H]2C)cc1	inactive
COc1ccc(COC[C@]23NC(=S)N(C(=O)c4ccccc4)[C@H](c4ccccc4O2)[C@H]3CO[Si](C)(C)C(C)(C)C)cc1	inactive
C[C@@H]1CN([C@@H](C)CO)C(=O)c2cccc(NC(=O)Nc3ccc(C(F)(F)F)cc3)c2O[C@H]1CN(C)Cc1ccc(Oc2ccccc2)cc1	active
COc1ccc(NC(=O)Nc2ccc3c(c2)C(=O)N([C@@H](C)CO)C[C@H](C)[C@@H](CN(C)Cc2ccc(C(F)(F)F)cc2)O3)cc1	inactive
C[C@H]1CN([C@@H](C)CO)C(=O)c2cc(C#CC3(O)CCCC3)cnc2O[C@@H]1CN(C)C(=O)Cc1ccncc1	inactive
Cn1cnc(S(=O)(=O)N2C[C@@H](O)COC[C@H]3O[C@H](CC(=O)N4CCN(c5ccccc5)CC4)CC[C@@H]32)c1	inactive
Cc1noc(C)c1NC(=O)Nc1ccc2c(c1)C(=O)N([C@H](C)CO)C[C@@H](C)[C@@H](CN(C)S(=O)(=O)c1c(C)noc1C)O2	inactive
C[C@H]1CN([C@@H](C)CO)C(=O)Cc2cc(NC(=O)Nc3cccc(C(F)(F)F)c3)ccc2O[C@H]1CN(C)S(=O)(=O)c1ccc(Cl)cc1	active
CO[C@@H]1CN(C)C(=O)c2ccc(NC(=O)C3CC3)cc2OC[C@H](C)N(C(=O)CN2CCOCC2)C[C@@H]1C	inactive
COc1ccc(NC(=O)Nc2ccc3c(c2)C(=O)N([C@H](C)CO)C[C@@H](C)[C@@H](CN(C)Cc2ccc(C(=O)O)cc2)OCCCC[C@H](C)O3)cc1	inactive
C[C@@H]1CCCCO[C@@H](CN(C)Cc2ccc(C(F)(F)F)cc2)[C@@H](C)CN([C@H](C)CO)C(=O)c2cc(NS(=O)(=O)c3ccc(Cl)cc3)ccc2O1	inactive
O=C(C[C@H]1CC[C@@H](NC(=O)Cc2ccccn2)[C@@H](CO)O1)NCCCN1CCOCC1	inactive
